# Source: PubChem (Columbia University Molecular Screening Center)
# NFkB transloc inh: inhibitors of IL-1B driven NFkB p65 nuclear import, primary screen, imaging, HUVEC, IL-1B stimulus, high-content imaging; HUVEC IL-1B NFkB p65 nuclear translocation imaging; inhibition, % at 2 µM; actives 0.43% (n = 94,000); AID 796, 2007;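 active = inhibition above about 30% together with a positive call from visual inspection of the well image, limit read from the data; inconclusive = inhibition above a set limit but visual check negative; inactive = inhibition not above a set limit, visual check negative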;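 note: nuclear over cytoplasmic p65 intensity ratio measured by imaging; 0% = IL-1B stimulated DMSO wells and 100% = unstimulated DMSO wells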
# HUVEC tox IL1B: cytotoxicity in IL-1B stimulated HUVEC, primary screen, cytotoxicity control for IL-1B NFkB translocation project, imaging, Hoechst nuclear count, IL-1B stimulus | AID 845, 2007 | cell count reduction, % at 2 µM | HUVEC cell count loss | actives 0.41% (n = 94,000);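 active = cell count reduction more than 3 SD above the screen-wide mean, cut at about 70% in these data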;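 note: normalized per plate to untreated control cells as the no-loss baseline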
# IL1B NFkB pot: enhancers of NFkB p65 translocation in HUVEC – imaging, IL-1B stimulus, high-content imaging, primary screen; HUVEC IL-1B NFkB p65 nuclear translocation imaging; activation, % at 2 µM; actives 0.3% (n = 94,000); AID 819, 2007;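 active = activation above 40%, about the mean plus 3 SD, also judged a hit on visual image review; inconclusive = activation above 40% but not a hit on visual review; inactive = activation not above 40% and no visual hit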;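 note: percent activation is computed from the nuclear over cytoplasmic p65 intensity ratio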
# HUVEC tox TNFa: cytotoxicity in TNFa-stimulated HUVEC, primary screen, cytotoxicity control for VCAM1 expression modulator project, imaging, Hoechst nuclei count; actives 0.17% (n = 93,000); HUVEC TNFalpha-stimulated, Hoechst cell count; cell count reduction, % at 2 µM; AID 848, 2007;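 active = cell count reduction exceeding the screen mean by over 5 SD, scaled to untreated wells per plate, cut at about 78% in these data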;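 note: cells counted after 24 h of TNF alpha exposure following the 1 h pretreatment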
# VCAM1 TNFa inh: inhibitors of TNFa-induced VCAM1 expression, primary screen, imaging, HUVEC, TNFa stimulus, immunofluorescence. HUVEC TNFa-induced VCAM-1 immunofluorescence, high-content imaging. inhibition, % at 2 µM. actives 0.48% (n = 95,000);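 active = inhibition above the batch mean plus 3 SD, with images confirmed as a hit by eye, cut at about 37% in these data; inconclusive = inhibition above that limit but hit not confirmed in images; inactive = inhibition not above that limit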;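 note: 0% = TNF-stimulated DMSO wells and 100% = unstimulated control wells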
# An asterisk follows results filed as active; ? = inconclusive; nt = not tested or not shown. Hits are enriched below; roughly 1.5% of the tested compounds scored in any of these assays.
SMILES,NFkB transloc inh,HUVEC tox IL1B,IL1B NFkB pot,HUVEC tox TNFa,VCAM1 TNFa inh
O=C(c1cccc(F)c1)N1CCN(Cc2ccco2)CC1,-40,-27,40*,-17,-31
Cc1c(NC(=O)c2cc(CC(C)C)on2)c(=O)n(-c2ccccc2)n1C,15,14,-15,-38,-3
COc1cccc(CNC(=O)C2CCCN(S(=O)(=O)c3c(C)n[nH]c3C)C2)c1 (stereo unspecified),-8,-16,8,79*,-18
O=C(O)CCC(=O)Nc1ccc(C(=O)N2CCCCC2)cc1,-1,88*,1,-23,15
O=C(COC(=O)c1c[nH]c(=O)[nH]c1=O)NCc1ccccc1,-15,-5,15,-21,18
CCOC(=O)C(C)Oc1cccc2c(=O)n(CC(=O)NCc3ccc4c(c3)OCO4)ccc12 (stereo unspecified),-14,-48,14,94*,39
C=CCOC(=O)C1=C(C)Nc2nc3ccccc3n2C1c1ccncc1 (stereo unspecified),13,-12,-13,-15,12
O=C(NCC1CCCO1)c1ccc(CS(=O)(=O)c2ccc(Cl)cc2)o1 (stereo unspecified),-24,7,24,-9,20
CCOC(=O)c1[nH]c(C)c(C(=O)Nc2cc(OC)ccc2OC)c1C,30*,80*,-30,43,40
CCCn1c(SCC(=O)NCc2ccco2)nnc1C(C)C,2,18,-2,82*,84*
CCCc1nnc(SCC(=O)N2CCCC(C)C2)n1CC1CCCO1 (stereo unspecified),3,-16,-3,-6,15
Cc1noc(NS(=O)(=O)c2ccc(NC(=O)CSc3nc4ccccc4s3)cc2)c1C,-32,74*,32,-18,21
CCOC(=O)CSc1nnc2n1C(C)(C)Cc1ccccc1-2,-13,-52,13,-15,-20
CC(C)CCNC(=O)C(c1ccco1)N(CC1CCCO1)C(=O)Cn1nnc2ccccc21 (stereo unspecified),-19,-7,19,6,6
COCc1cc(C)n(CC(=O)Nc2ccc(Cl)cc2Cl)c(=O)c1C#N,-41,-2,41*,-8,-10
Cc1nc(=O)cc(-c2ccccc2)n1-c1ccccc1,-5,-5,5,-7,-2
O=C(CCSc1nc(-c2ccco2)cc(C(F)(F)F)n1)NCc1cccs1,-47,-40,47*,-15,0
Cc1cccc(N2CCN(C(=O)c3ccc(CS(=O)(=O)c4ccccc4C)o3)CC2C)c1 (stereo unspecified),-48,7,49*,48,15
CC(=O)NC(Cc1ccccc1)C(=O)NC1CCN(C(=O)NC2CCCCC2)CC1 (stereo unspecified),-4,0,4,-6,-4
Cn1c(/C=N/c2nc3ccccc3[nH]2)nc2ccccc21,-4,-37,4,-8,4
COc1ccc(C(=O)Nc2oc(-c3ccccc3)c(-c3ccccc3)c2C#N)cc1,-1,-5,1,-9,12
CC(=O)c1ccc(NS(=O)(=O)c2cccc(C)c2)cc1,-1,2,1,-7,-74
O=C1c2ccccc2C(=O)N1CCCN1CCN(CCCN2C(=O)c3ccccc3C2=O)CC1,98*,89*,-98,-5,3
O=C(CSc1nc2ccccc2c(=O)n1-c1ccccc1)NCc1ccco1,-4,-10,4,88*,42
Cc1ccc(SCCNC(=O)c2ccccc2)cc1,0,-29,0,-2,5
SMILES,NFkB transloc inh,HUVEC tox IL1B,IL1B NFkB pot,HUVEC tox TNFa,VCAM1 TNFa inh
O=C(O)C1CC=CCC1C(=O)N1CCc2ccccc21 (stereo unspecified),-21,-67,21,5,16
CCCNC(=O)CSc1nc(-c2cccs2)cc(C(F)(F)F)n1,22,0,-22,-12,10
O=C(OCn1ncc(Br)c(Br)c1=O)c1c(F)cccc1F,89*,32,-89,17,74*
Cc1ccc(CNC(=O)C2CCCCC2C(=O)O)cc1 (stereo unspecified),-5,2,5,14,2
O=C(CSc1nc2ccccc2[nH]1)N1CCN(S(=O)(=O)c2ccc(Cl)cc2)CC1,-16,-1,16,15,-8
COc1ccc(NC(=O)c2cc(OC)c(OC)c(OC)c2)cn1,48*,-36,-48,-13,-24
COc1ccccc1-c1nnc2n1N=C(c1ccc(O)c(O)c1)CS2,9,-60,-9,56,96*
CC(Nc1ccccc1)c1cc(Cl)ccc1O (stereo unspecified),91*,89*,-91,0,5
COc1cc2c(O)c3c(c(-c4ccc5c(c4)OCO5)c2cc1OC)C(=O)OC3,10,-8,-10,64,91*
Cc1cn(C(=O)C(C)N2C(=O)c3ccccc3C2=O)c(C)n1 (stereo unspecified),-6,87*,6,-12,-17
Cc1ccc(CSc2nc3c(c(N(C)C)n2)CCCC3)cc1,-11,-43,11,-17,3
Cc1noc(C)c1CSc1nnc2sc3ccccc3n12,-19,-11,19,-18,1
O=C(Cc1ccccc1)NC(NCCc1ccccc1)C(Cl)(Cl)Cl (stereo unspecified),0,2,0,-6,1
Cc1cc(C)cc(Oc2cc(NC(=O)c3cn(C)nc3C)cc([N+](=O)[O-])c2)c1,0,15,0,9,8
COc1ccccc1-n1cnc2cc(NCc3ccco3)ccc21,12,-11,-12,19,40*
Cc1cccc(-n2c(SCC(=O)NCc3ccco3)nc3ccccc3c2=O)c1,-11,-4,11,-14,11
CCOC(=O)c1c(NC(=O)CC)sc(C(C)=O)c1C,-9,-17,9,-41,-53
COc1ccc(-c2cc3ccc(OCc4nn[nH]n4)cc3oc2=O)cc1OC,2,-1,-2,77,51*
CCOc1ccc(OCc2ccc(C(=O)N3N=C(C(F)F)CC3(O)C(F)F)o2)cc1 (stereo unspecified),-45,-16,45*,-20,-3
Cc1ccc(NC(=O)COc2ccc3oc4c(c3c2)CCCC4)nc1,-16,80*,16,-9,14
CCN1CCC2(CC1)C(C#N)=C(N)Oc1c2sc2nc(C)cc(C)c12,-2,7,2,69,84*
CC(=O)c1c(C)oc2ccc(N(C(C)=O)S(=O)(=O)c3ccc(Cl)c([N+](=O)[O-])c3)cc12,8,1,-8,8,88*
CCOC(=O)N/N=C/c1ccc(C)o1,33*,-12,-33,-2,-10
CCOc1ccc(-c2nnn(CC#N)n2)cc1OC,8,12,-8,8,8
CCC1c2ccc(C)n2CCN1C(=O)Nc1ccccc1C(=O)OC (stereo unspecified),1,92*,-1,-10,8
Cc1cc(NC(=O)CCCC(=O)NCc2cccs2)no1,3,7,-3,4,2
Cc1cc(C)cc(OCc2ccc(C(=O)N3N=C(C(F)F)CC3(O)C(F)F)o2)c1 (stereo unspecified),-17,4,17,-21,-2
